Sfp inh = blocks B. subtilis Sfp PPTase activity | Q9F4F7 | Biochemical Sfp PPTase activity, qHTS | Potency, µM, usual class: inhibitors | hit rate 3.5% among 310,000;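 also: the enzyme is Sfp with the accession as filed and its product quenches rhodamine fluorescence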
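After 15 min at room temperature with compound, 15 nM Sfp received 5 uM rhodamine-CoA plus 12.5 uM BHQ-2-ybbR (50 mM Hepes pH 7.6, 10 mM MgCl2). Rate came from the fluorescence difference over 30 min, ex 525/em 598 nm.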
CCT chaperon mod = modulators of cytosolic chaperonin (CCT/TRiC) activity | activity change, % (concentration not given with the values), hits read low | hit rate 0.3% among 360,000 | purified chaperonin ATPase assay, HTRF ADP detection, 30 min | AID 651819; in the data active = activity change below about -30%
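TRiC at 40 or 20 nM final (batch-dependent) in 30 mM Tris pH 7.4, 100 mM KCl, 5 mM MgCl2, 1 mM DTT, with compound at single 76 uM and 10 uM ATP, 30 min at 37 deg C. ADP detected by HTRF Transcreener, 665/615 ratio.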
Mm-Cpn inhibitor = inhibitors of Methanococcus maripaludis chaperonin TRiC (MmCpn) | purified Mm-Cpn ATPase, ADP Transcreener TR-FRET | Potency, µM (highest dose often 76.9 µM), most hits filed as inhibitors | hit rate 0.031% among 330,000; also: nearly all actives have a fitted effect of over 80% in size
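Purified archaeal chaperonin (25 nM final) was preincubated with compound for 10 min at 37°C, then ATP (10 uM final) was added for 30 min at 37°C in Tris pH 7.4/KCl/MgCl2/DTT buffer. ADP was quantified by HTRF Transcreener TR-FRET.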
G9a block = inhibitors of human histone lysine methyltransferase G9a | G9a H3K9 monomethylation, AlphaScreen, 2 h | Potency, µM (series often up to 102 µM), actives largely listed as inhibitors | hit rate 8.8% among 350,000; also: nearly all actives have a fitted effect of over 75% in size
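Enzyme 20 nM + cpd, 15 min RT; add b-H3K9 pep 500 nM / SAM 20 uM; 2 h RT; anti-H3K9me1 Ab 0.5 ug/mL + SA donor / anti-rabbit acceptor beads 20 ug/mL each, 10 min; AlphaScreen read.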
PLK1 PBD inh = inhibitors of human PLK1 polo-box domain binding. Potency, µM, usual class: inhibitors. P53350. Plk1 PBD binding of FITC phosphopeptide, fluorescence polarization. AID 720504. hit rate 2.8% among 360,000; also: series mostly up to about 57 µM; nearly all actives have a fitted effect of over 65% in size
Target sequence (P53350 whole entry, looked up, the tested form may be a part): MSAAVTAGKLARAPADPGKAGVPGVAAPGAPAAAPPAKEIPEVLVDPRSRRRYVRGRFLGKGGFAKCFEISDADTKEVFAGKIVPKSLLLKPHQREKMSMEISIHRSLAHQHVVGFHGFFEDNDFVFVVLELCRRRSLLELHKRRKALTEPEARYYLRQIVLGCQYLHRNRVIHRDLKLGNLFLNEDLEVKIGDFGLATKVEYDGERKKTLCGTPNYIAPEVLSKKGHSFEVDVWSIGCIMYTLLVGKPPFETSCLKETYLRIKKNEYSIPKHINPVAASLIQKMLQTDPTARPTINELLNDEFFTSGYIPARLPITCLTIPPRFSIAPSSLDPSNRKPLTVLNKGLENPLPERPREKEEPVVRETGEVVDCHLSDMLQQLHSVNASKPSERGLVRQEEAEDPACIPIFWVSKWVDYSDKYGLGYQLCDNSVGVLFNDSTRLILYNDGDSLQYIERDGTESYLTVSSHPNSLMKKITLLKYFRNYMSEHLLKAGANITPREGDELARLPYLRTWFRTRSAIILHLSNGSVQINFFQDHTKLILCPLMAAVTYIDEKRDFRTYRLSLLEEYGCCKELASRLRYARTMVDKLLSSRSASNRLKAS
VDR inh = blocks the human vitamin D receptor; P11473; VDR-SRC2-3 peptide fluorescence polarization, 2 h; Potency, µM, actives largely listed as inhibitors; hit rate 0.93% among 400,000; AID 504847
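Two reagent solutions held at 4 deg C in the dark were dispensed, compounds pinned at 23 nl, and the mixture incubated 2 h at room temperature. Read-out: fluorescence polarization of VDR–SRC2-3 peptide binding.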
Each line names hits and unclear results; the compound was inactive in the other large screens. Compounds with a hit are over-represented: about 10% of the library has one in this group of screens. Unless noted, calls follow the shape of the dose curve; as a rule, active = well fitted curve in the direction sought with a large enough effect; inconclusive = small, poorly fitted or top-dose-only effect, or another doubt; inactive = no such curve, though single readings can be large; an effect the other way counts as inactive or inconclusive.

COc1ccc(S(=O)(=O)NCC(c2ccco2)N2CCN(c3ccccc3F)CC2)cc1C (stereo unspecified)	none (no result: Sfp inh, CCT chaperon mod, Mm-Cpn inhibitor, PLK1 PBD inh)
Cc1cc(NCCCn2ccnc2)n2ncc(-c3ccc(Cl)cc3)c2n1	none
COc1cccc(NC(=O)/C=C/c2ccco2)c1	Sfp inh 35.5µM, G9a block 35.5µM
CCCCCCCCCCCCCCCCOCCOCCOCCOCCOCCOCCOCCOCCOCCOCCOCCOCCOCCOCCOCCOCCOCCOCCOCCOCCO	Sfp inh 50µM (no result: CCT chaperon mod, Mm-Cpn inhibitor, PLK1 PBD inh)
O=C(CN1CCN(Cc2ccccc2)CC1)c1c[nH]c2ccccc12	G9a block 40µM
COc1ccc(N=c2ssnc2Cl)cc1	Sfp inh 8.9µM, G9a block 1.3µM, PLK1 PBD inh 1.7µM, VDR inh inconclusive
COc1cc(C(=O)NCC(=O)NC(C)c2ccc(-n3ccnc3)cc2)cc(OC)c1OC (stereo unspecified)	none (no result: Sfp inh)
CC1CCN(CC(O)CN2c3ccccc3Sc3ccccc32)CC1 (stereo unspecified)	G9a block inconclusive
COc1ccc(Cl)cc1Nc1cc(C)nc2nc(-c3ccccc3C)nn12	none (no result: Sfp inh, CCT chaperon mod, Mm-Cpn inhibitor, PLK1 PBD inh)
Oc1ccccc1-c1nnc(COc2ccc(Cl)cc2Cl)o1	Mm-Cpn inhibitor inconclusive, G9a block inconclusive, PLK1 PBD inh 27µM, VDR inh 79µM
C[C@@H]1CN([C@@H](C)CO)C(=O)c2cc(NC(=O)c3ccncc3)ccc2O[C@@H](C)CCCCO[C@@H]1CN(C)C(=O)Cc1ccccc1	none (no result: Sfp inh, Mm-Cpn inhibitor, G9a block, VDR inh)
Cc1cc(N/N=C/c2ccccc2O)c2ccccc2n1	none (no result: G9a block)
COc1c(Cl)cc(-c2noc(C)c2C(=O)NCc2ccc3c(c2)OCO3)cc1Cl	none
COc1ccc(S(=O)(=O)NNc2nc(C)cc(C)n2)cc1Br	G9a block 22µM (no result: Sfp inh)
O=C(CN1CCCc2ccccc21)NC(=O)NC1CCCCC1	Sfp inh inconclusive, G9a block 70.8µM, PLK1 PBD inh 26.7µM
CC1CCCN(CCOCCOc2ccc(Cl)cc2Br)C1 (stereo unspecified)	Sfp inh inconclusive, G9a block inconclusive
CCOC(=O)c1[nH]c2ccc(OC)cc2c1NC(=O)C(C)N1CCSCC1 (stereo unspecified)	G9a block inconclusive (no result: CCT chaperon mod, PLK1 PBD inh, VDR inh)
COc1ccccc1C(=O)NC(=O)CSc1nc(C)cs1	G9a block 50.1µM (no result: Sfp inh)
O=[N+]([O-])c1ccc(/C=N/Nc2nc(N3CCCCC3)nc(N3CCCCC3)n2)cc1	none (no result: G9a block)
S=c1[nH]nc(Nc2cccc3ccccc23)s1	Sfp inh 40µM, G9a block 0.32µM, PLK1 PBD inh inconclusive
O=C(/C=C/c1ccc(F)cc1)N1CCCN(C(=O)/C=C/c2ccc(F)cc2)CC1	none
COc1ccc(NC(=O)Cn2c(=O)n(-c3ccccc3)c(=O)c3c4c(sc32)CCCC4)cc1	none (no result: Sfp inh, CCT chaperon mod, Mm-Cpn inhibitor, PLK1 PBD inh)
COc1cccc(C(=O)NCCn2ccc3ccccc32)c1	none
COc1cc(C(=O)NNC(=S)NC(=O)c2ccc3c(c2)OCO3)cc(OC)c1OC	G9a block 12.6µM
Cc1ccc(C)c(NS(=O)(=O)c2cc3c(cc2Cl)NC(=O)CO3)c1	G9a block inconclusive (no result: Sfp inh, CCT chaperon mod, Mm-Cpn inhibitor, PLK1 PBD inh)
CN(c1cccc(NC(=O)c2ccc(N(C)S(=O)(=O)c3ccccc3)cc2)c1)S(C)(=O)=O	PLK1 PBD inh 12µM, VDR inh inconclusive
C=CCn1c(SCC(=O)NCCC2=CCCCC2)nc2ccc(Cl)cc2c1=O	PLK1 PBD inh 11µM, VDR inh inconclusive
CCCC(=O)NCc1nc2cccnc2n1Cc1ccc(F)cc1	none (no result: Sfp inh, CCT chaperon mod, Mm-Cpn inhibitor, PLK1 PBD inh)
CCN/N=C(\Cc1nc2ccccc2[nH]1)c1ccccc1	none
S=c1[nH]nc(CN2CCCCC2)n1-c1ccc(Cl)cc1	G9a block 18µM
O=C(COC(=O)C1CCCCC1)Nc1ccc(N2CCCCC2)cc1	G9a block 11µM
CC(=O)c1ccc(N2CCN(S(=O)(=O)c3ccc4[nH]c5c(c4c3)CCCC5)CC2)cc1	G9a block inconclusive (no result: Sfp inh, CCT chaperon mod, Mm-Cpn inhibitor, PLK1 PBD inh)

Compound activity (PubChem)
